TexasRed fluor – Texas Red fluorescence interference in TRb-SRC2 counter-screen | TRb/SRC2 Texas Red total fluorescence interference | Potency, µM (series often up to 106 µM) | 280,000 tested, 0.29% active; active means well fitted curve in either direction with a large enough effect; inconclusive means small, poorly fitted or top-dose-only effect
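Human TRb ligand-binding domain at 0.6 uM with 20 nM Texas Red SRC2 peptide in Tris buffer containing 1 uM T3 and 5% DMSO, incubated with compound 5 h at ambient temperature. Total fluorescence (555/632 nm) calculated as parallel + 2 × perpendicular.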
TRb SRC2 PPI – TRbeta-SRC2 interaction inhibition. 280,000 tested, 0.065% active. P10828. Potency, µM (highest dose often 106 µM), most hits filed as inhibitors. TRbeta-SRC2 peptide binding, fluorescence polarization; receptor liganded with 1 µM T3; further: nearly all actives have a fitted effect of over 50% in size
Target sequence (P10828 whole entry, looked up): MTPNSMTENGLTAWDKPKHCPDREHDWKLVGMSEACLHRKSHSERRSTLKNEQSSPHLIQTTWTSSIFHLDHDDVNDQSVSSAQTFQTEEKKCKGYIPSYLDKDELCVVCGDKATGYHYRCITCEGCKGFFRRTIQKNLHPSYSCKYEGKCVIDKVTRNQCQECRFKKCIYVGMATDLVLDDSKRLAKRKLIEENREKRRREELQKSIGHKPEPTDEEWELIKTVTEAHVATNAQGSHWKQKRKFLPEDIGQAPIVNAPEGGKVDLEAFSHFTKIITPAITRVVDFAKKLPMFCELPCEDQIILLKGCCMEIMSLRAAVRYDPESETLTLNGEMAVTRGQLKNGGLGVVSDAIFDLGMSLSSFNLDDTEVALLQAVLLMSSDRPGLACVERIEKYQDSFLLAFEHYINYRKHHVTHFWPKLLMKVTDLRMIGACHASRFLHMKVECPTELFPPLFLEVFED
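Quantitative HTS by FP: 0.6 uM TRb LBD, 20 nM labeled SRC2 20-mer, 1 uM T3, 5% DMSO; 5 hr ambient incubation; % activity per concentration and potencies from concentration series.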
Tau fluor cs – counter-screen for tau fibril formation inhibitors | tau K18 P301L Alexa594 fluorescence, heparin fibrillization | Potency, µM (series often up to 57.7 µM) | 280,000 tested, 0.93% active | AID 1463; further: nearly all actives have a fitted effect of over 55% in size
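Human K18 P301L tau (15 uM unlabeled plus 0.24 uM Alexa 594-labeled, final) in 100 mM sodium acetate pH 7 was mixed with compound and 20 uM heparin and incubated 6 hr at 37 C.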
Tau fibril ThT – tau fibrillization inhibition (ThT binding); Potency, µM (doses to about 57.4 µM), usual class: inhibitors; AID 1460; 270,000 tested, 2.1% active; recombinant tau K18 P301L (four-repeat tau fragment), heparin-induced fibrillization, ThT fluorescence; further: nearly all actives have a fitted effect of over 55% in size
Target sequence (P10636 561-689 P618L limits assumed): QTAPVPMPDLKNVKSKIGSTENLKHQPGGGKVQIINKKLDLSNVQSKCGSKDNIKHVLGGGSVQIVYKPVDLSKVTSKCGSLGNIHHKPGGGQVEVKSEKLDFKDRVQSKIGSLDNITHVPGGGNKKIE
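Recombinant human tau K18 fragment […] carrying P301L, 15 uM unlabeled plus 0.24 uM Alexa 594-labeled, was fibrillized with 20 uM heparin in 100 mM sodium acetate pH 7 for 6 hr at 37 C; 30 uM ThT fluorescence read after 1 hr.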
Tau FP inhib – inhibitors of human tau fibril formation. P10636. Potency, µM (doses to about 57.7 µM), hits mostly inhibitors. K18 P301L tau heparin fibrillization, Alexa594 FP, 6 h. AID 1468. 280,000 tested, 0.39% active; further: nearly all actives have a fitted effect of over 55% in size
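Read-out: fluorescence polarization of Alexa 594-labeled tau (0.24 uM), 555 nm excitation, 632 nm emission. Mixtures held 15 uM unlabeled K18 P301L, compound and 20 uM heparin, pH 7 acetate buffer, incubated 6 hr at 37 C.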
Of the large screens only hits and unclear results are named; the others gave an inactive call; [ ] = dose if it differs, or a comment. Only some compounds are listed: those with a hit (about 3.1% of all), similar ones and a draw of the others. Unless noted, the call rests on the fitted dose curve; in most records, active means well fitted curve in the direction sought with a large enough effect; inconclusive means small, poorly fitted or top-dose-only effect, or another doubt; inactive means no such curve, though single readings can be large; an effect the other way counts as inactive or inconclusive.

Cc1nc2c(-c3ccccc3)c(C)[nH]n2c(=O)c1Cc1ccc(C(C)C)cc1	none
CCOc1cc(/C=C(/C#N)C(=O)Nc2ccc(O)cc2)cc(Br)c1O	Tau fluor cs inconclusive, Tau fibril ThT 8.91µM
O=C(Nc1nc2c(s1)CCCC2)Oc1ccccc1	none
O=C(CSc1nc2ccccc2c(=O)n1-c1ccc(F)cc1F)c1c[nH]c2ccccc12	Tau fluor cs inconclusive, Tau fibril ThT inconclusive, Tau FP inhib 28µM
CC(C)Nc1ccc(-c2nc(-c3ccco3)no2)cc1[N+](=O)[O-]	none
COc1cc(/C=C2\SC(=S)N(NC(=O)c3cccnc3)C2=O)ccc1O	TexasRed fluor inconclusive, TRb SRC2 PPI inconclusive (no result: Tau fibril ThT)
COc1cccc(CNC(=O)c2cc(S(=O)(=O)N3CCCCCC3)cn2C)c1	TexasRed fluor inconclusive
O=C(N/N=C1\C/C(=N\NC(=O)c2ccncc2)c2ccccc21)c1ccncc1	Tau fluor cs inconclusive, Tau fibril ThT 10µM, Tau FP inhib inconclusive
Clc1ccc(/C=N/NC2=Nc3cccc4cccc2c34)cc1	Tau fibril ThT 2.82µM
c1ccc(OCCOc2ccccc2)cc1	none (no result: Tau fluor cs, Tau fibril ThT, Tau FP inhib)
Cc1ccc(Oc2c(C(F)(F)F)oc3c(CN4CCC(C)CC4)c(O)ccc3c2=O)cc1	none
CCOC(=O)N1CCN(S(=O)(=O)c2ccc(C(=O)NNc3nc4c(C)cccc4s3)cc2)CC1	Tau fluor cs inconclusive, Tau fibril ThT 20µM, Tau FP inhib inconclusive
C=CCN1C(=O)C(CC(=O)O)SC1=Nc1ccc(N=Nc2ccccc2)cc1 (stereo unspecified)	Tau fibril ThT 11µM
O=C1C=C[C@@H](O)[C@H]2[C@@H]3C(=O)N(c4cccc(Oc5ccccc5)c4)C(=O)[C@@H]3CC[C@H]12	none
c1cc(-c2cccs2)nc(-c2cccs2)c1	Tau fibril ThT inconclusive, Tau FP inhib inconclusive
CC1CCN(c2ccc(NC(=S)NC(=O)c3ccc(-c4cccc([N+](=O)[O-])c4)o3)cc2)CC1	Tau fluor cs inconclusive, Tau fibril ThT 2µM
O=C(COC(=O)C1CC(O)CN1S(=O)(=O)c1ccc(Cl)cc1)c1ccccc1 (stereo unspecified)	TexasRed fluor 0.112µM[quencher]
CCOC(=O)N1CCN(S(=O)(=O)c2ccc(C(=O)NNc3nc4c(C)cc(C)cc4s3)cc2)CC1	none
O=C(Nc1nc2cc3c(cc2s1)OCO3)C1CC1	none (no result: Tau fibril ThT)
COc1ccc(-c2cn[nH]c2-c2ccc(OCc3ccc([N+](=O)[O-])cc3)cc2O)cc1OC	Tau fluor cs 7.1µM[quencher], Tau fibril ThT inconclusive, Tau FP inhib inconclusive
O=C(N/N=C/c1c(O)ccc2ccccc12)c1cccc(C(F)(F)F)c1	Tau fluor cs 8.9µM[quencher], Tau fibril ThT inconclusive, Tau FP inhib inconclusive
Cc1ccc(Nc2cc(C)c3c(O)cccc3n2)cc1C	Tau fluor cs 14.1µM[quencher], Tau FP inhib inconclusive (no result: Tau fibril ThT)
Cc1ccc(-n2[nH]c(C)c(/C=N/Nc3ccc([N+](=O)[O-])cc3[N+](=O)[O-])c2=O)cc1C	Tau fluor cs 4.5µM[quencher], Tau fibril ThT 2.2µM, Tau FP inhib 20µM
CCOc1ccc(N2C(=O)C3Sc4[nH]c(=O)sc4C(/C=C/c4ccccc4)C3C2=O)cc1 (stereo unspecified)	Tau fluor cs inconclusive, Tau fibril ThT 14.1µM
CCN(CC)S(=O)(=O)c1ccc2c(c1)N(CC(=O)N1CCN(c3cccc(OC)c3)CC1)C(=O)CO2	none
OCC1OC(c2ccc3c(c2)OCO3)C=CC1Oc1ccc(C2CCCC2)cc1 (stereo unspecified)	none
Cc1ccc(C)c(NC(=S)NCc2ccc3[nH]c4c(c3c2)CCCC4)c1	Tau fluor cs 13µM[quencher], Tau fibril ThT inconclusive, Tau FP inhib inconclusive
CN1CSC2=C(C#N)C(c3cccc(OCc4ccccc4)c3)CC(=O)N2C1 (stereo unspecified)	Tau fibril ThT inconclusive, Tau FP inhib inconclusive
CC(=O)CSc1nc2cc3c(cc2cc1C#N)OCCO3	Tau fluor cs inconclusive, Tau fibril ThT 1.58µM
CC1(C)N=C(SCc2ccc(F)cc2)c2ccccc2N1	Tau fluor cs 11µM[quencher], Tau fibril ThT inconclusive
Cc1cc(C)c2nc(NNC(=O)c3ccc(S(=O)(=O)N4CCCCC4)cc3)sc2c1	Tau fluor cs inconclusive, Tau fibril ThT 22.4µM, Tau FP inhib inconclusive
Cc1ccc(NC(=O)c2c(C)oc3ncn(C)c(=O)c23)cc1F	none
Cc1ccc(C(=O)NCCSc2c[nH]c3ccccc23)cc1C	Tau fluor cs 15.8µM[quencher], Tau fibril ThT inconclusive
COc1cc(/C=C2\S/C(=N/S(=O)(=O)c3ccc(C)cc3)NC2=O)c([N+](=O)[O-])cc1OC	Tau fluor cs inconclusive, Tau fibril ThT 14.1µM, Tau FP inhib inconclusive
COc1ccc(-c2ccc(-c3cc(=O)oc4cc(OC)c(OC)c(OC)c34)cc2)cc1OC	none
O=C(CCNc1ccccc1)c1cccc([N+](=O)[O-])c1	none
COc1c(OC(C)=O)ccc(/C=C/c2ccc3ccccc3n2)c1[N+](=O)[O-]	Tau fluor cs 16µM[quencher], Tau fibril ThT 10µM, Tau FP inhib inconclusive
O=[N+]([O-])c1ccc(/C=C/C2=NN(c3ccccc3)C(c3ccco3)C2)o1 (stereo unspecified)	TRb SRC2 PPI inconclusive, Tau fluor cs inconclusive, Tau fibril ThT 7.9µM
C(=C\c1ccccc1)/C=N/Nc1nc2ccccc2[nH]1	Tau fluor cs inconclusive, Tau fibril ThT 7.94µM
CCn1c(O)c(/C=C/C=C/C=Nc2ccccc2)sc1=S	Tau fibril ThT inconclusive
CCCCCCCOC(=O)c1ccccc1C(=O)OCCCCCCC	none (no result: Tau fluor cs, Tau fibril ThT, Tau FP inhib)
Cc1c2cnn(CC(=O)N3CCN(c4ccccc4)CC3)c(=O)c2c(C)n1Cc1ccc(F)cc1	none
S=c1[nH]nc(-c2n[nH]c3c2CCC3)n1/N=C/C=C/c1ccco1	Tau fibril ThT 22µM, Tau FP inhib inconclusive
Cc1ccccc1Cn1c(C(=O)O)c(CNCc2cccc(F)c2)c2ccccc21	none
O=C1c2ccccc2C(=O)C12OC2c1cccc2ccccc12 (stereo unspecified)	Tau fibril ThT 2.51µM, Tau FP inhib 4.47µM
COc1ccc(NC(=O)Cn2c(=O)oc3cc(S(=O)(=O)N4CCCCCC4)ccc32)cc1OC	Tau fibril ThT inconclusive
O=C1C(=O)N(Cc2ccc(Cl)c(Cl)c2)c2ccccc21	Tau fibril ThT 14µM
Fc1cccc2sc(Nc3nc4cc5c(cc4s3)OCCO5)nc12	Tau fluor cs 14µM[quencher], Tau fibril ThT inconclusive
COc1cc2c(cc1NC(=O)CSCC(=O)O)oc1ccccc12	none
O=C(Oc1ccc(Br)cc1C(=S)N1CCCC1)c1ccccc1F	Tau fibril ThT inconclusive
O=C(O)c1ccc(N/N=C/c2ccc3c(c2)OCO3)cc1	Tau fluor cs inconclusive, Tau fibril ThT inconclusive
Cc1ccc(C2=N/C(=C\c3c(C)nn(-c4ccccc4)c3N3CCCC3)C(=O)O2)cc1	Tau fibril ThT 13µM

Screening results from PubChem.
